Structures are written as SMILES. Where “and” joins values, the source holds several entries; their conditions need not be identical. Equal entries are not always repeated. Records with an inconclusive call do not appear. A call without a number means that no potency is given here. More than one record can exist for a structure, and the calls need not agree. Calls of active or inactive are those of the source. Calls follow the shape of the full dose curve.
Potency is read from the fitted curve at half-maximal effect.

Sequence of Acetylcholinesterase (Homo sapiens) (P22303 whole entry, looked up): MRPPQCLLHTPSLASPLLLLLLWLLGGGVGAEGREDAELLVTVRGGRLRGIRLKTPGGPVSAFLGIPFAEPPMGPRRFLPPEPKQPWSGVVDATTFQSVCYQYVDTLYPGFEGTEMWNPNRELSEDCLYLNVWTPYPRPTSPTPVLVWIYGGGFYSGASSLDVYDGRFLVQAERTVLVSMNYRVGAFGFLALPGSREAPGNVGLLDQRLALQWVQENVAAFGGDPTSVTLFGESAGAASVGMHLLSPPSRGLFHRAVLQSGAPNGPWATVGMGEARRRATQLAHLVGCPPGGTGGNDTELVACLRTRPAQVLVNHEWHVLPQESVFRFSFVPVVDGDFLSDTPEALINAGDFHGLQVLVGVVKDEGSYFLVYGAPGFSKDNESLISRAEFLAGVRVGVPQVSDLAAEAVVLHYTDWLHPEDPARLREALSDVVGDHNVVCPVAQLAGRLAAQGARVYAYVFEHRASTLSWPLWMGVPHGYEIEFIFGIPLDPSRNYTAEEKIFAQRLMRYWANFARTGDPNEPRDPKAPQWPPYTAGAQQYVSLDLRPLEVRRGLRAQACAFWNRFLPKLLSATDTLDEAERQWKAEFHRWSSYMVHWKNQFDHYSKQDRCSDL

In this assay the target is Acetylcholinesterase (Homo sapiens) (UniProt P22303). The assay can be described thus: Acetylcholinesterase (AChE) small molecule antagonists: colormetric cell-based qHTS assay (AID 1347395). Also: nearly all actives have a fitted effect of over 30% in size. The note with it: SH-SY5Y cells AChE activity, colorimetric (Ellman); series mostly up to 115 µM. The text has this:
National Center for Advancing Translational Sciences [NCATS]
Division of Preclinical Innovation [DPI]
U.S. Environmental Protection Agency [EPA]
National Institutes of Environmental Health Sciences [NIEHS]
National Toxicology Program [NTP]
U.S. Food and Drug Administration [FDA]
Acetylcholinesterase (AChE) is the primary cholinesterase in the body that hydrolyzes a key neurotransmitter, acetylcholine. Inhibition of AChE activity can lead to neurotoxicity. The known inhibitors include organophosphorous pesticides (OP), chemical warfare agents, drugs, and various phytochemicals.
A homogenous cell-based assay using the Amplite Colormetric acetylcholinesterase assay kit (AAT Bioquest, Sunnyvale, CA) was used to evaluate the chemicals in the Tox21 10K library that inhibit AChE activity. The assay uses 5, 5-dithiobis-(2-nitrobenzoic acid) (DTNB) to quantify the thiocholine produced from the hydrolysis of acetylthiocholine by AChE from the SH-SY5Y cells.
Tox21 Assay Protocol Summary:
For the cell-based AChE assay, 2,000 SH-SY5Y cells in 4 uL/well were dispensed into black, clear-bottom 1536-well plates using a Multidrop Combi dispenser (Thermo Scientific, MA). The assay plates were incubated overnight at 37 C to allow cells to attach to the wells, followed by the transfer of 23 nL of compound or DMSO (vehicle control) by a Pintool Station (Wako Automation, CA). The plates were incubated for 30 min at 37 C and 5% CO2, followed by the addition of 4 uL of detection cocktail solution (DTNB, acetylthiocholine) into each well using a Flying Reagent Dispenser (Beckman Coulter, CA) and then 90 min incubation at 37 C.
In general terms: qHTS replaces the single test concentration by a dilution series.
Take `CC(=O)[O][Hg][c]1ccccc1`: the Potency entry is “inactive”.

Turning to `OCCOc1ccccc1`, the Potency result is “inactive”.

Take `O=c1[nH]c(=O)n(Cl)c(=O)n1Cl`: the Potency entry was “inactive”.

On to `CCCn1cc[n+](C)c1`, for which the Potency result was “inactive”.

In the case of `COCC(=O)N(c1c(C)cccc1C)C(C)C(=O)OC` (stereo not drawn), the Potency result was “inactive”.

Turning to `Cc1cc(Cl)ccc1OCC(=O)O`, the Potency result was “inactive”.

As to `CCC[N+]1(C)CCCCC1`, the Potency result is “inactive”.

As to `CCCCCCCCCCCC(=O)O`, the Potency entry is “inactive”.

For the molecule `CC[N+]1(C)CCCC1`, the Potency result is “inactive and 22.4 µM (active)”.

As for `Cc1cc(-c2ccc(N)c(C)c2)ccc1N`, the Potency entry is “inactive”.

In the case of `Nc1ccc(-c2ccc(N)cc2)cc1`, the Potency result is “inactive”.

On to `CCCCCCCCCCCCOS(=O)(=O)O`, for which the Potency entry was “inactive”.

As for `CCC(=O)C(CC(C)N(C)C)(c1ccccc1)c1ccccc1` (stereo not drawn), the Potency entry is “inactive”.

Consider `O=C(O)C(Cl)(Cl)Cl`, for which the Potency entry is “inactive”.

In the case of `C[C@]12CCC(=O)C=C1CC[C@@H]1[C@@H]2CC[C@]2(C)C(=O)CC[C@@H]12`, the Potency entry is “inactive”.

Turning to `O=C(O)C(Cl)Cl`, the Potency entry is “inactive”.

For the molecule `CCn1cc[n+](C)c1C`, the Potency result was “inactive”.

For `C1CCC(NC2CCCCC2)CC1`, the Potency entry is “inactive”.

For the molecule `Oc1ccccc1-c1ccccc1`, the Potency result is “inactive”.

For the molecule `CC[n+]1ccccc1`, the Potency entry is “inactive”.

`C=CCOC(Cn1ccnc1)c1ccc(Cl)cc1Cl` (stereo not drawn): the Potency entry was “inactive”.

In the case of `Nc1ccc(-c2ccc(N)c(Cl)c2)cc1Cl`, the Potency result was “inactive”.

As for `CCCCCCCCCCCCCCCCn1cc[n+](C)c1`, the Potency result was “inactive”.

As to `C[N+](C)(C)Cc1ccccc1`, the Potency entry is “inactive”.

Regarding `O=P1(N(CCCl)CCCl)NCCCO1` (stereo not drawn), the Potency result was “inactive”.

For the molecule `CCNc1nc(Cl)nc(NCC)n1`, the Potency was 31.9 µM (active) and inactive.

On to `Nc1ccc(Cl)cc1`, for which the Potency result was “inactive”.

Regarding `CNC`, the Potency entry is “inactive”.

Regarding `CC(Cl)(Cl)C(=O)O`, the Potency entry was “inactive”.

In the case of `CCOP(=S)(OCC)Oc1ccc2c(C)c(Cl)c(=O)oc2c1`, the Potency was 22.7 µM (active) and 12.6 µM (active) and inactive.

For the molecule `CCCCCCCCCCCCCC[P+](CCCCCC)(CCCCCC)CCCCCC`, the Potency was 71.3 µM (active) and 80.3 µM (active) and inactive.

In the case of `O=[N+]([O-])c1ccccc1O`, the Potency result is “inactive”.

On to `O=C(O)CCl`, for which the Potency result was “inactive”.

Regarding `CCCC[N+]1(C)CCCCC1`, the Potency result was “inactive”.

Consider `CCCCCCCCCCn1cc[n+](C)c1`, for which the Potency was 39.8 µM (active) [middle of 6 runs].

As to `O=C(O)c1nc(Cl)ccc1Cl`, the Potency result was “inactive”.

As for `O=C(O)COc1ccc(Cl)cc1Cl`, the Potency result is “inactive”.

For `O=c1nc(O)n(Cl)c(=O)n1Cl`, the Potency result is “inactive”.
